Experimental data from the supplement of paper PMC10127200.
Counter-ions that a name gives are not always drawn.

Tested on: 786-O
Assay: Euclidean distance of Cell Painting phenotypic profile (signed KS, 77 features) to DMSO centroid (dimensionless distance); 5 or 10 uM (library dependent); higher = stronger phenotypic change vs DMSO (phenoactivity)
Details: 48 h
Method in brief: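 Library compounds were applied at 10 or 5 uM, depending on the library, with 0.1% DMSO final, for 48 h to five cancer lines and a healthy fibroblast line. After staining, cells were imaged confocally at 20X across 9 fields per well, and Harmony extracted 77 features, each scored as a signed Kolmogorov-Smirnov statistic against vehicle wells on the same plate. Phenoactivity is the Euclidean distance between each profile and the median vehicle profile, with profiles first plate-position corrected, correlation-weighted and averaged over replicates at the top dose.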

Structure (SMILES)	Euclidean distance
CN1CCN(Cc2ccc(Nc3ncc(Cl)c(Nc4ccccc4S(=O)(=O)N(C)C)n3)cc2)CC1	3.04
O=C1c2c(O)ccc(O)c2C(=O)c2c(NCCNCCO)ccc(NCCNCCO)c21 [Mitoxantrone 2HCl]	5.6
Oc1ccc(Cl)c2cccnc12 [Cloxiquine]	1.62
CO[C@H]1C[C@@H]2CC[C@@H](C)[C@@](O)(O2)C(=O)C(=O)N2CCCC[C@H]2C(=O)O[C@H]([C@H](C)C[C@@H]2CC[C@@H](OP(C)(C)=O)[C@H](OC)C2)CC(=O)[C@H](C)/C=C(\C)[C@@H](O)[C@@H](OC)C(=O)[C@H](C)C[C@H](C)/C=C/C=C/C=C/1C [Ridaforolimus (Deforolimus. MK-8669)]	2.74
CCN(CC)CC(=O)Nc1c(C)cccc1C [Lidocaine]	1.65
O=C(O)c1cn(-c2ccc(F)cc2)c2cc(N3CCNCC3)c(F)cc2c1=O [Sarafloxacin HCl]	1.11
C=CCN1CCCC1CNC(=O)c1cc2nn[nH]c2cc1OC (stereo unspecified) [Alizapride HCl]	0.796
CCOc1ccc(Cc2cc([C@@H]3O[C@H](CO)[C@@H](O)[C@H](O)[C@H]3O)ccc2Cl)cc1 [Dapagliflozin propanediol monohydrate]	1.02
C[C@@H]1O[C@@H]1P(=O)(O)O [Fosfomycin Disodium]	1.44
CN[C@@H](C)C(=O)N[C@H](C(=O)N1CCC[C@H]1C(=O)Nc1snnc1-c1ccccc1)C1CCCCC1	0.872
COc1ccc2cc(C(=O)O)ccc2c1 [6-Methoxy-2-naphthoic acid]	0.861
